Measurements taken from PubChem BioAssay (NCI).
This is part of a sample that, as a whole, favours compounds with a hit. Of some 79,000 tested, about 15% had one in any assay. Values without a mark were called inactive. Activity calls are given as the source filed them. Cut-off read from the data, not from the text of the source: active = growth inhibition above about 70%; inactive = the rest.

What was measured:
[1] = NCI Yeast Anticancer Drug Screen. Data for the rad50 strain (AID 155);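 note: 0% = growth of vehicle-only cultures of the same strain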; conditions: S. cerevisiae rad50 strain growth inhibition, hits give high values
Method in brief: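 Relative growth inhibition (compound vs vehicle) was measured in yeast with a defined repair-gene alteration.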

[2] = NCI Yeast Anticancer Drug Screen. Data for the mec2-1 strain (AID 157); conditions: S. cerevisiae mec2-1 strain, hits give high values
Method in brief: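 Growth inhibition is read against vehicle-treated controls after compound exposure of the mec2-1 yeast strain, which is defective in DNA damage repair or cell cycle control.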

[3] = NCI Yeast Anticancer Drug Screen. Data for the sgs1 mgt1 strain (AID 161);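 note: 0% = growth of cultures given vehicle only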; conditions: S. cerevisiae sgs1 mgt1 strain, hits give high values
Method in brief: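 Growth of a repair-deficient yeast mutant was monitored after compound treatment and expressed as inhibition relative to vehicle-treated cultures.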

[4] = NCI Yeast Anticancer Drug Screen. Data for the cln2 rad14 strain (AID 165);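 note: 0% = growth equal to vehicle treated cultures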; conditions: S. cerevisiae cln2 rad14 strain, hits give high values
Method in brief: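 Growth inhibition, relative to vehicle-treated controls, is the read-out. The test organism is a yeast strain with defined genetic alterations, cln2 rad14.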

[5] = NCI Yeast Anticancer Drug Screen. Data for the bub3 strain (AID 167); conditions: S. cerevisiae bub3 mutant strain, hits give high values
Method in brief: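 Screening used yeast with an engineered genetic alteration affecting cell cycle control. Compound-exposed cultures were compared with vehicle cultures, and reduced growth was taken as inhibition.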

[6] = NCI Yeast Anticancer Drug Screen. Data for the mlh1 rad18 strain (AID 175); conditions: S. cerevisiae mlh1 rad18 strain growth inhibition, hits give high values
Method in brief: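 Cells of a genetically altered yeast strain, deficient in DNA damage repair, were treated with compound. Their growth was then compared with that of vehicle-treated cultures to give inhibition.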

[7] = at 5.0 µM (retest, dose inferred, filed as 0.5)
[8] = at 50.0 µM (retest, dose inferred, filed as 5.0)

Row | SMILES | growth inhibition [1, 7] | growth inhibition [1, 8] | growth inhibition ([1]; at 50.0 µM) | growth inhibition [2, 7] | growth inhibition [2, 8] | growth inhibition ([2]; at 50.0 µM) | growth inhibition [3, 7] | growth inhibition [3, 8] | growth inhibition ([3]; at 50.0 µM) | growth inhibition [4, 7] [%] | growth inhibition [4, 8] | growth inhibition ([4]; at 50.0 µM) | growth inhibition [5, 7] [%] | growth inhibition [5, 8] | growth inhibition ([5]; at 50.0 µM) | growth inhibition [6, 7] | growth inhibition [6, 8] | growth inhibition ([6]; at 50.0 µM)
1 | CCOc1ccccc1/C=C1\C=Nc2ccccc21 | 6% | -16% | 11.8% | -16% | 8% | 16.1% | -6% | 0% | 16.2% | 25 | 16% | 7.65% | 8 | 15% | 24.7% | -10% | -17% | 6.35%
2 | CCC(=O)C(C(=O)CC)c1c(OC(=O)c2ccccc2)ccc(O)c1C(=O)OC | -4% | 30% | 30.9% | -1% | 16% | 47.9% | 4% | 71% (active) | 71.4% (active) | -5 | -5% | -7.45% | -2 | -2% | 42.8% | -3% | 30% | 67%
3 | CCCCCCCCCCCC(=O)OCCCCC | -5% | 0% | 74.8% (active) | -1% | 1% | 87.3% (active) | -3% | 3% | 65.8% | -1 | -4% | -2.5% | -2 | -4% | 80.6% (active) | -8% | 0% | 87.7% (active)
4 | CSc1ccc(NC(=S)SC(C)C)cc1Cl | 15% | 98% (active) | 99% (active) | 1% | 99% (active) | 99.3% (active) | 19% | 99% (active) | 99.4% (active) | -32 | 97% (active) | 99% (active) | -6 | 99% (active) | 99.4% (active) | 19% | 99% (active) | 99% (active)
5 | CCOC(=O)N(c1ccccc1)N(CC)C(=O)/C(C)=N/Nc1ccc([N+](=O)[O-])cc1 | 6% | 93% (active) | 97.7% (active) | 5% | 94% (active) | 95.8% (active) | 9% | 94% (active) | 97.7% (active) | 10 | 95% (active) | 92.2% (active) | -10 | 92% (active) | 95.8% (active) | -1% | 94% (active) | 97% (active)
6 | CCCCCCC/C=C/C(=O)OC1C(OC2C(OC(CCCCCCC)CC(=O)OC(CCCCCCC)CC(=O)O)OC(C)C(O)C2O)OC(C)C(O)C1O (stereo not given) | -18% | 70% (active) | 91.5% (active) | -37% | 57% | 81.8% (active) | -27% | 62% | 92.7% (active) | -40 | 68% | 90.1% (active) | -42 | 94% (active) | 90% (active) | -34% | 95% (active) | 89.5% (active)
7 | Cc1nc2c([N+](=O)[O-])c(N3CCCCC3)c([N+](=O)[O-])cc2[nH]1 | 10% | 97% (active) | 98.8% (active) | 13% | 98% (active) | 99% (active) | 13% | 98% (active) | 99.1% (active) | 17 | 94% (active) | 97.7% (active) | 0 | 83% (active) | 98.7% (active) | 8% | 98% (active) | 99.1% (active)
8 | Cc1cc(C)c(O)c(Cc2cc(Cl)cc(Cc3cc(C)cc(C)c3O)c2O)c1 | 0% | 91% (active) | 94% (active) | 1% | 93% (active) | 92.5% (active) | 13% | 93% (active) | 95.3% (active) | 6 | 91% (active) | 95.2% (active) | -9 | 92% (active) | 93.5% (active) | 15% | 92% (active) | 91.4% (active)
9 | O=C(NN1C(=O)C(Cl)C1c1ccc(O)cc1)c1ccccc1O (stereo not given) | -4% | 78% (active) | 79.5% (active) | 13% | 79% (active) | 61% | 0% | 72% (active) | 69.9% | 13 | 63% | 44% | 11 | 90% (active) | 71.1% (active) | 20% | 91% (active) | 67.7%
10 | CCN1CCC(O)(/C=C/c2ccccc2C)C(C(=O)/C=C/c2ccccc2C)C1 (stereo not given) | 8% | 84% (active) | 94.4% (active) | -2% | 74% (active) | 98.2% (active) | 3% | 83% (active) | 99.4% (active) | -2 | 54% | 92.2% (active) | 8 | 83% (active) | 98.5% (active) | 4% | 93% (active) | 99.5% (active)
11 | COc1ccc(C(c2cc3c(cc2O)OCO3)N2CCCC2)c(OC)c1 (stereo not given) | 10% | 96% (active) | 98.5% (active) | 0% | 97% (active) | 98.2% (active) | 0% | 97% (active) | 98.8% (active) | -15 | 76% (active) | 61.2% | 5 | 99% (active) | 97.8% (active) | -3% | 97% (active) | 96% (active)
12 | O=C1O/C(=C\c2ccccc2)c2ccccc21 | 3% | 66% | 46.5% | -41% | 20% | 37.1% | 1% | 47% | 47.6% | -4 | -1% | 1.8% | 40 | 63% | 54.5% | 2% | 50% | 68.3%
13 | Cc1ccc(C(=O)/C=C/c2ccco2)c(C)c1 | -9% | -12% | 11.3% | -42% | 1% | 25.9% | -14% | 15% | 63.8% | -14 | 5% | 25.8% | 2 | 4% | 54.5% | -20% | 61% | 17.6%
14 | CCCCCCN(CCCCCC)CCCC(O)c1cccc2ccccc12 (stereo not given) | -2% | -5% | 99.2% (active) | 2% | 2% | 99.3% (active) | 0% | 1% | 99.2% (active) | 0 | -3% | 99.2% (active) | -2 | 2% | 97% (active) | 1% | -3% | 99.2% (active)
15 | COc1ccc2nc3cc(Cl)ccc3c(Nc3nccs3)c2c1 | 14% | 90% (active) | 95.1% (active) | 12% | 93% (active) | 70% (active) | 13% | 90% (active) | 94.4% (active) | 9 | 87% (active) | 58.5% | 6 | 96% (active) | 94.5% (active) | 6% | 94% (active) | 88.2% (active)
16 | CC1COC(=O)O1 (stereo not given) | -31% | -1% | -4.85% | -3% | -2% | -2.35% | 6% | 6% | 6% | 6 | 2% | 15.2% | 3 | 4% | -2% | 7% | 18% | 15.8%
17 | NC1c2ccccc2-c2ccc([N+](=O)[O-])cc21 (stereo not given) | 12% | -2% | 40% | 4% | -24% | -7.35% | 4% | 35% | 26.6% | -24 | -4% | -9.3% | 1 | 3% | -12.2% | 14% | 38% | 39.9%
18 | CC([NH-])C(=O)O.[Cu+2].[NH-]C(Cc1cnc[nH]1)C(=O)O (stereo not given) | -8% | 7% | 98.9% (active) | -4% | 0% | 99.3% (active) | -3% | 1% | 98.7% (active) | 4 | 12% | 96% (active) | -5 | -1% | 99% (active) | -7% | 2% | 98.7% (active)
19 | O=C1C(=O)N(c2ccccc2)N=C1N=Nc1ccccc1 | 4% | 33% | 90.4% (active) | 8% | 80% (active) | 86.7% (active) | 14% | 63% | 96.2% (active) | 2 | 43% | 41.8% | 14 | 73% (active) | 69% | 14% | 77% (active) | 56%
20 | Cc1c2cnccc2c(C)c2c1sc1ccccc12 | 92% (active) | 88% (active) | 96.5% (active) | 80% (active) | 96% (active) | 73.5% (active) | 87% (active) | 96% (active) | 90.2% (active) | 65 | 91% (active) | 75.5% (active) | 56 | 93% (active) | 81.3% (active) | 96% (active) | 92% (active) | 97.7% (active)
